Compound activity from PubChem.
Compounds with a hit are over-represented: about 12% of the library has one in this group of screens.
HP1b chromo inh: inhibitors of HP1-beta chromodomain binding to methylated histone tails; P83916; AlphaScreen HP1-beta / biotin-H3K9me3 peptide binding; Potency, µM (top dose mostly 114 µM), without a hit: at the highest dose activity change, negative = inhibition, most hits filed as inhibitors; 390,000 tested, 0.56% active; AID 540317; note: nearly all actives have a fitted effect of over 70% in size
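Compound inhibition of the preformed complex between 50 nM HP1-beta and 50 nM biotinylated H3K9me3 peptide was read by AlphaScreen. Buffer was PBS pH 7.4 with 0.01% Tween-20. Incubations ran 30 min at room temperature, with 10 ug/mL donor/acceptor beads.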
JMJD2A Tudor inh: inhibitors of human JMJD2A Tudor domain. Potency, µM (series often up to 114 µM), without a hit: top-dose activity change, negative = inhibition, most hits filed as inhibitors. AlphaScreen JMJD2A-Tudor / H3K4me3 peptide binding. O75164. 390,000 tested, 4.4% active. AID 504339; note: % is set by controls: 0 for no effect and ±100 for the full control effect; nearly all actives have a fitted effect of over 50% in size
Sfp inh: inhibitors of Bacillus subtilis Sfp phosphopantetheinyl transferase. Biochemical Sfp PPTase activity, qHTS. Q9F4F7. Potency, µM, for the others: largest response in the series, negative = inhibition, usual class: inhibitors. 310,000 tested, 3.5% active;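 note: the enzyme is Sfp with the accession as filed and its product quenches rhodamine fluorescence; 0% = enzyme reaction without inhibitor and -100% = no enzyme wells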
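Sfp 15 nM + cpd, 15 min RT; start w/ rhodamine-CoA 5 uM, BHQ-2-YbbR 12.5 uM (final); 50 mM Hepes pH 7.6, 10 mM MgCl2, 0.01% NP-40, 0.01% BSA; read 525/598 nm at 0 and 30 min.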
G9a block: G9a (human) methyltransferase inhibition; Q96KQ7; G9a H3K9 monomethylation, AlphaScreen, 2 h; Potency, µM (series often up to 102 µM), inactives show at the top dose activity, negative = inhibition, most hits filed as inhibitors; 350,000 tested, 8.8% active; AID 504332; note: % is set by controls: 0 for no effect and ±100 for the full control effect; nearly all actives have a fitted effect of over 75% in size
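G9a (20 nM) was preincubated 15 min with compound, then reacted 2 h at room temperature with 500 nM biotin-H3K9 peptide and 20 µM SAM. Monomethyl-H3K9 detected by AlphaScreen using anti-H3K9me1 antibody.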
BAZ2B block: BAZ2B (human) inhibition. Q9UIF8. AlphaScreen BAZ2B-H3K14Ac peptide displacement. Potency, µM (highest dose often 114 µM), for the others: at the top dose activity change, negative = inhibition, hits mostly inhibitors. 360,000 tested, 4.4% active; note: % is set by controls: 0 for no effect and ±100 for the full control effect; nearly all actives have a fitted effect of over 60% in size
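Inhibition is scored as reduced AlphaScreen emission. The BAZ2B/b-H3(5-23)K14Ac complex (50 nM each) in PBS pH 7.4, 0.01% Tween-20 meets compound (up to 110 uM) for 30 min at RT before bead addition.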
L3MBTL1 block: inhibitors of human L3MBTL1; 230,000 tested, 0.66% active; AID 485360; Q9Y468; AlphaScreen L3MBTL1–H3K9me1 peptide binding; Potency, µM (top dose mostly 57.1 µM), without a hit: at the highest dose activity, negative = inhibition, usual class: inhibitors; note: % is set by controls: 0 for no effect and ±100 for the full control effect; nearly all actives have a fitted effect of over 60% in size
Target sequence (Q9Y468 whole entry, looked up): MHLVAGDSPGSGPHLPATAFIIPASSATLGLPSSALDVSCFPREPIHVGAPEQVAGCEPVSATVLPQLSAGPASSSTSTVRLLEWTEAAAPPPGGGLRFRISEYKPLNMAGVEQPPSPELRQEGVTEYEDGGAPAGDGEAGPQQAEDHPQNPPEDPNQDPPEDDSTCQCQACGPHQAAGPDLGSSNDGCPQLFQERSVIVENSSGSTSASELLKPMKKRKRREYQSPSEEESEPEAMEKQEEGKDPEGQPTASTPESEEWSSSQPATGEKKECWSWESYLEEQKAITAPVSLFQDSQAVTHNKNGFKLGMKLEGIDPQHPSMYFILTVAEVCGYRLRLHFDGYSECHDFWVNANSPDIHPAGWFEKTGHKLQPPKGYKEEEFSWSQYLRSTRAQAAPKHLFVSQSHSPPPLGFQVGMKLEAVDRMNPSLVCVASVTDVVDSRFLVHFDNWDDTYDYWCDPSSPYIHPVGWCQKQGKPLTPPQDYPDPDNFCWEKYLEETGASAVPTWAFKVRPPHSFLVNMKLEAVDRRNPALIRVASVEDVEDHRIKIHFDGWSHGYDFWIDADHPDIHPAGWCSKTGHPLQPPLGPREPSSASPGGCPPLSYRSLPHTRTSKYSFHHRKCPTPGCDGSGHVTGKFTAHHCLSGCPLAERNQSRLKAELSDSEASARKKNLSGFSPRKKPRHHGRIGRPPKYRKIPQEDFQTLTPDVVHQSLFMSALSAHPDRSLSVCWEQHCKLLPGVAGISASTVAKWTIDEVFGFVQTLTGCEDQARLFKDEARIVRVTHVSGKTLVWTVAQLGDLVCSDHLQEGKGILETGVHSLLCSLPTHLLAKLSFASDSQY
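L3MBTL1 50 nM + b-AHA-H3(1-15)K9me1 75 nM, 30 min RT; compound added, 30 min RT; streptavidin donor/Ni-chelate acceptor beads 10 ug/mL each final, 30 min RT dark; AlphaScreen read.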
An asterisk follows results filed as active; ? = inconclusive; nt = no result given; [ ] = dose if it differs, or a comment. Calls come from the whole dose curve; as a rule, active = well fitted curve in the direction sought with a large enough effect; inconclusive = small, poorly fitted or top-dose-only effect, or another doubt; inactive = no such curve, though single readings can be large; an effect the other way counts as inactive or inconclusive. Potency is the fitted concentration of half-maximal effect.

SMILES	HP1b chromo inh	JMJD2A Tudor inh	Sfp inh	G9a block	BAZ2B block	L3MBTL1 block
Cc1ccc([N+](=O)[O-])cc1S(=O)(=O)N(C)C	nt	nt	4%	32%[12.7 µM]	nt	nt
COc1ccc(C2=NO[C@@H]3C(=O)N(c4ccc5c(c4)OCCO5)C(=O)[C@H]23)cc1OC	16%	25%	12%	-31%[12.7 µM]	3%	nt
CCOc1ccccc1N1CCN(S(=O)(=O)c2cccs2)CC1	42%	-23%	2%	15%[59 µM]	-3%	-2%
CC1(C(=O)CSc2n[nH]c(-c3ccccc3Cl)n2)CCC(=O)O1 (centres undefined)	nt	nt	50µM*	10µM*	?	2%
Cc1onc(-c2ccccc2)c1C(=O)NC(=S)NNC(=O)c1cc(-c2ccc(F)cc2)n[nH]1	12%	-18%	21%	50µM*	-6%	nt
O=C(O)c1cccc(Nc2ccncc2[N+](=O)[O-])c1	29%	20µM*	-6%	3%	-18%	nt
CCCCNC(=S)NCCN1CCN(C(=S)NCCCC)CC1	33%	-13%	15%	0%	-37%	-2%
Cc1cc(OCCCn2ccnc2)ccc1[N+](=O)[O-]	?	6.3µM*	?	nt	56µM*	-1%
N#C/C(N=Nc1ccccc1O)=N\Nc1ccccc1O	16µM*	22µM*	nt	?	11µM*	?
CC(=O)c1ccc(Sc2ccccc2N)c([N+](=O)[O-])c1	-22%	?	2%	45µM*	?	?
COc1ccc(CNc2ccccc2SC)cc1OC	16%	79µM*	56µM*	10µM*	?	nt
Cc1cc(C)c2c(-n3cccc3)c(C(=O)NCCc3ccc(Cl)cc3)sc2n1	70%	-14%	nt	-6%[59 µM]	11%	nt
CCOc1ccc2c(c1)[N+](C)(C)C(C)(C)C=C2C	3%	18µM*	13%	?	-16%	28%
CC(=O)N(Cc1cc(=O)[nH]c2ccccc12)c1ccc(C)cc1	22%	1%	-7%	32µM*	12%	-7%
CC1=C(C(=O)OC(C)C)C(c2cccs2)N2C(=O)C(C)SC2=N1 (centres undefined)	15%	79µM*	15%	2%	2%	1%
COC(=O)c1cc(C(=O)Nc2cc(C)ccn2)cc([N+](=O)[O-])c1	17%	-18%	-12%	50µM*	-9%	-9%
COc1ccc(CNC(=O)CC2N=C3c4ccccc4N=C(SCC(=O)Nc4ccc(C(C)C)cc4)N3C2=O)cc1 (centres undefined)	17%	-29%	nt	-7%[59 µM]	-15%	nt
O=C(Nc1cccc(Cl)c1)Nc1ccc2nccnc2c1	32%	3%	-19%	50µM*	-22%	nt
CCCc1cc(C(=O)Nc2sc3c(c2C#N)CCC3)no1	-11%	-4%	50µM*	40µM*	1%	-12%
CC(C)=NOCc1cccc(-c2cc(-c3ccccc3)no2)c1	nt	nt	-5%	nt	nt	nt
C/C(=C\C[Si](C)(C)C)CCC=O	nt	nt	63µM*	nt	nt	nt
CCOc1ccc(N2C(=O)CC(Sc3nnnn3-c3ccccc3)C2=O)cc1 (centres undefined)	52%	5%	16µM*	10µM*	-23%	4%
CCOc1cccc(/C=C2/NC(=O)N(CC(=O)Nc3cccc(C)c3)C2=O)c1O	14%	-4%	5%	-7%[59 µM]	0%	-5%
O=C(Sc1cccc2cccnc12)c1ccccc1Br	nt	nt	?	6%	1%	nt
Cc1n[nH]c(=S)n1/N=C/c1ccc(OCc2ccc(Cl)cc2Cl)cc1	50%	-6%	?	11µM*	4%	16%
SMILES	HP1b chromo inh	JMJD2A Tudor inh	Sfp inh	G9a block	BAZ2B block	L3MBTL1 block
Cc1noc(NS(=O)(=O)c2ccc(NC(=O)c3ccc(Cl)c(S(=O)(=O)N(C)c4ccccc4)c3)cc2)c1C	-22%	?	nt	50µM*	45µM*	-4%
Cc1cccc(Nc2nnc(SC/C(O)=C(\C#N)c3nc4ccccc4[nH]3)s2)c1C	-4%	-36%	4%	?	-4%	-6%
COc1cc(CC(=O)OCC(=O)Nc2ccc(N3CCOCC3)cc2)cc(OC)c1OC	34%	-6%	5%	?	-5%	2%
CCN1CCN(CCNC(=O)c2ccc(/C=C3/Sc4ccccc4N(Cc4ccccc4C)C3=O)cc2)CC1	-19%	-35%[11.4 µM]	40µM*	?	?	nt
CCc1n[nH]c(=S)n1/N=C/c1ccccn1	?	7.9µM*	50µM*	5%[0.501 µM]	50µM*	-4%[2.29 µM]
CCc1ccc(-n2nc3cc(C)c(NC(=O)c4cccc5ccccc45)cc3n2)cc1	29%	4%	nt	?	-17%	nt
COc1ccc(C2=Nn3c(nnc3-c3cc(OC)ccc3OC)SC2)cc1	nt	-23%	0%	nt	nt	nt
COc1ccc2c(c1)C=C(C(=O)OCc1cccnc1)CO2	-1%	35µM*	-22%	-33%	-28%	nt
CCCCN(C(=O)CSc1nnnn1C)c1c(N)n(Cc2ccccc2)c(=O)[nH]c1=O	6%	-5%	17%	13%	-17%	nt
O=C(C1CC1)N(CCN(Cc1ccccc1)C(=O)C1CC1)Cc1ccccc1	-11%	2%[11.4 µM]	15%	nt	7%	5%
Cc1ccc(C2C(C#N)=C(N)Oc3c2sc2ccccc32)o1 (centres undefined)	nt	nt	56µM*	16µM*	?	-9%
N#Cc1ccc(C(=O)NC2CCCc3ccccc32)cc1 (centres undefined)	48%	7%	2%	50µM*	4%	25%
COc1cccc(C(=O)/C(C#N)=N/Nc2cccc(-c3ccnc(C)n3)c2)c1	-1%	?	-8%	50µM*	?	-23%
Cc1c2cnn(CC(=O)NC(C)C)c(=O)c2c(C)n1Cc1ccccc1Cl	13%	-22%	nt	7%[59 µM]	-1%	nt
C[C@H](O)Cn1cnc2c1c(=O)n(C)c(=O)n2C	nt	nt	9%	44%[21.5 µM]	nt	nt
Cc1ccc2c(c1)C(c1ccc(F)cc1)N(C(=O)c1ccc(OC(C)C)cc1)CC(=O)N2 (centres undefined)	34%	-32%	nt	-35%[59 µM]	-15%	nt
Cc1cc(NN)nc(NS(=O)(=O)c2ccccc2)n1	8%	?	56µM*	32µM*	14%	-9%
